GDH-TPI counter-1: GDH-TPI coupling enzyme inhibitors, primary screen, artefact control for M. tuberculosis FBA inhibitor project, biochemical, absorbance, full deck; GDH-TPI coupled enzyme counterscreen, NADH absorbance; inhibition, % at 4.8 µM; actives 1.2% (n = 360,000); AID 588335, 2011; in the data active = inhibition above about 30%;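 also: 0% = DMSO wells and 100% = wells lacking the enzyme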
FBA Mtb inh: Mtb FBA enzyme inhibitors, primary screen, biochemical, fluorescence, strain H37Rv; purified M. tuberculosis FBA, fluorescence read-out; actives 2.3% (n = 360,000); inhibition, % at 1 µM; AID 588726, 2011;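 also: 0% = vehicle and 100% = reference inhibitor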
VHR inh abs: VHR1 phosphatase inhibitors, primary screen, biochemical, absorbance, uHTS; recombinant VHR phosphatase, pNPP absorbance; actives 0.52% (n = 290,000); inhibition, % at 13.3 µM; in the data active = inhibition above about 50%
Target sequence (P51452 whole entry, looked up): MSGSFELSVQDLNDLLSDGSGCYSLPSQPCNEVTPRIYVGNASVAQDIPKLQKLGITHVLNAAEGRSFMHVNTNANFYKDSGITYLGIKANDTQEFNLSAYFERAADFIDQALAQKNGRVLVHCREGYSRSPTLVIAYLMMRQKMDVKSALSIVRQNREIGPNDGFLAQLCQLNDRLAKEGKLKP
Mtb betalactam: beta-lactam sensitization of Mtb H37Rv, H37Rv; M. tuberculosis H37Rv growth with meropenem, percent inhibition; inhibition, % at 25 µM; actives 0.27% (n = 330,000); call rule not given here;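 also: growth measured after seven days incubation then overnight dye step; 0% = bacteria only wells and 100% = bacteria with antibiotic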
Mtb hypoxia rep: PubChem AID 1159583. actives 0.1% (n = 300,000). fluorescence inhibition, % (no concentration beside the values). M. tuberculosis hypoxia-regulated fluorescent reporter, fluorescence; in the data active = fluorescence inhibition mostly above about 23%, no sharp cut-off; inactive = mostly below about 17%
Mtb FBA inh conf: M. tuberculosis aldolase blockers, biochemical, fluorescence, strain H37Rv, confirmation. shares compounds with FBA Mtb inh. AID 651616, 2012. purified M. tuberculosis FBA, fluorescence read-out. inhibition, % at 1 µM. actives 78% (n = 5,600);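 also: 0% = vehicle wells and 100% = reference inhibitor wells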
GDH-TPI counter-2: GDH-TPI coupling enzyme inhibitors, artefact control for M. tuberculosis FBA inhibitor project, biochemical, fluorescence, high throughput; AID 652141, 2013; GDH-TPI coupled enzyme counterscreen; inhibition, % at 1 µM; shares compounds with FBA Mtb inh; actives 81% (n = 5,600); in the data active = inhibition above about 10%
GDH-TPI DR: GDH-TPI coupling enzyme inhibitors, dose response, artefact control for M. tuberculosis FBA inhibitor project, biochemical, fluorescence, IC50. actives 79% (n = 170). shares compounds with FBA Mtb inh. GDH-TPI coupled enzyme assay, artifact counterscreen. IC50, µM; call rule not given here
The depositor's hits bear a star; / = not tested or not shown; + = active, no number. This is a sample that favours compounds with a hit; in the whole collection about 3.6% have one here. Rule as the data show it, unless noted: active = inhibition above about 27%; inactive = the rest.

SMILES | GDH-TPI counter-1 | FBA Mtb inh | VHR inh abs | Mtb betalactam | Mtb hypoxia rep | Mtb FBA inh conf | GDH-TPI counter-2 | others
COc1ccccc1/C=C/CN1CCCC(CO)(CCc2ccccc2)C1 (stereo unspecified) | 3 | 3 | 18 | 0 | -1 | / | /
Cc1ccc(-c2cc(C(=O)NCCc3ccc(S(N)(=O)=O)cc3)c3ccccc3n2)cc1 | 13 | 34* | 8 | 25 | 4 | 177* | 179*
COc1c(O)cccc1C(O)C1CCN(CCc2ccc(F)cc2)CC1 (stereo unspecified) | / | / | / | / | 10 | / | /
Cc1ccccc1NC(=O)c1cc2c(=O)n3cccc(C)c3nc2s1 | 16 | 3 | 8 | 11 | 2 | / | /
NC(=NOC(=O)C=Cc1ccccc1)c1ccccn1 | / | / | / | / | -2 | / | /
S=C(NN=Cc1ccccc1)N1CCOCC1 | / | / | / | / | 12 | / | /
O=C(Nc1ccc([N+](=O)[O-])cn1)c1ccc(Br)o1 | 27 | 95* | -4 | 4 | -3 | 0 | -4
COc1ccc(-c2nc3ccc(N4CCN(C)CC4)cc3c(=O)[nH]2)cc1 | 18 | 32* | -2 | 2 | 1 | 3 | 3
COc1cc(/C=C/c2ccc3cccc(O)c3n2)cc(OC)c1OC | 21 | -1 | -16 | 96 | -4 | / | /
CCOC(=O)c1[nH]cnc1C(=O)Nc1cccc(OC)c1 | 5 | 3 | 10 | -2 | -9 | / | /
Cc1cc(NC(=O)CSc2nc(-c3cccs3)cc(C(F)(F)F)n2)no1 | 16 | 1 | -2 | 3 | 4 | / | /
CCCNC(=O)c1oc2ccc3c(c2c1C)C(=O)CC(C)(C)O3 | 12 | 36* | -8 | 11 | 3 | 55* | 51*
N=c1c(C(=O)NCc2ccccc2)cc2c(=O)n3ccccc3nc2n1Cc1ccco1 | 17 | 50* | 0 | -3 | -1 | 88* | 78*
CCOc1ccc(C2C(C(=O)OC)=CN(C(C)c3ccccc3)C=C2C(=O)OC)cc1 (stereo unspecified) | -4 | 71* | -29 | 5 | -6 | + | +
C=CCc1c(C)nc2cc(-c3ccc(C)cc3)[nH]n2c1=O | -1 | 27* | 11 | 3 | -1 | + | +
COC(=O)c1cc(C)nc(N)c1C#N | 3 | 108* | 28 | 1 | / | 128* | 82*
C/C(=N/Nc1ccccc1C(=O)O)c1cccs1 | 33* | -3 | 4 | 1 | / | / | /
COc1cccc(C2c3[nH]c4ccccc4c3C[C@H]3C(=O)N(CCCO)CC(=O)N23)c1OC (stereo partly specified) | 6 | -1 | 44 | -2 | 8 | / | /
Oc1cccc(C=NNc2nncc(-c3ccccc3)n2)c1 | / | / | / | / | -12 | / | /
Cc1oc(-c2cccs2)nc1CSCC(=O)NC1CC1 | -6 | 35* | 22 | -1 | 9 | -2 | -6
O=C(NN=C1CCCC1)c1sc2ccccc2c1Cl | 0 | -2 | -2 | 97 | 14 | / | /
CC1SC(=NN=Cc2ccco2)N(Cc2ccc(F)cc2)C1=O (stereo unspecified) | / | / | / | / | -5 | / | /
COc1ccccc1NCC(=O)NN=C/C=C/c1ccccc1 | / | / | / | / | -11 | / | /
CC(=O)Nc1cc(-c2cccc(F)c2)cn2c(-c3ccc(S(C)(=O)=O)cc3)cnc12 | 13 | 71* | / | / | / | + | +
O=C(CCCCCN1C(=O)c2cccc3cccc(c23)C1=O)NCCO | 6 | 36* | 16 | 7 | 14 | 90* | 74*
CC(C)N1CC(O)=C(c2nc3ccccc3c(=O)[nH]2)C1=N | 10 | 44* | 2 | 3 | / | + | 170*
C#CCOCCOCCOCCNc1nc(N2CCN(C(=O)C(Cc3ccc(O)cc3)n3cc(C(N)CC(C)C)nn3)CC2)nc(N2CCN(C(=O)C(C(C)CC)n3cc(C(N)CO)nn3)CC2)n1 (stereo unspecified) | / | / | / | / | 10 | / | /
